Shown are actives, neighbours in structure and some others; about 7.3% of the full set was active somewhere.
RORg inh: inhibitors of mouse ROR gamma transcriptional activity; Drosophila S2 Gal4-RORgamma UAS-luciferase reporter, 20 h; Potency, µM (doses to about 53.6 µM), hits mostly inhibitors; 310,000 tested, 5.4% active; AID 2551; P51450; further: nearly all actives have a fitted effect of over 60% in size
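Read-out: Photinus luciferase luminescence; inhibitors lower reporter signal. Insect Schneider cells with Gal4-ROR gamma fusion under metallothionein promoter, UAS reporter; 700 uM final copper sulfate induction, 20 hr, ambient temperature.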
Tau fluor counter: counter-screen for tau fibril formation inhibitors; 280,000 tested, 0.93% active; Potency, µM (series often up to 57.7 µM); tau K18 P301L Alexa594 fluorescence, heparin fibrillization; AID 1463; further: nearly all actives have a fitted effect of over 55% in size
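Human tau K18 P301L (15 uM unlabeled, 0.24 uM Alexa 594-labeled) in 100 mM sodium acetate pH 7 with 20 uM heparin, 6 hr at 37 C. ThT 30 uM added, 1 hr ambient; Alexa 594 FP and total fluorescence read at 555/632 nm.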
Tau fibril ThT: inhibitors of human tau fibril formation, thioflavin T binding; recombinant tau K18 P301L, heparin-induced fibrillization, ThT fluorescence; AID 1460; 270,000 tested, 2.1% active; Potency, µM (series often up to 57.4 µM), usual class: inhibitors; P10636; further: nearly all actives have a fitted effect of over 55% in size
Target sequence (P10636 561-689 P618L limits assumed): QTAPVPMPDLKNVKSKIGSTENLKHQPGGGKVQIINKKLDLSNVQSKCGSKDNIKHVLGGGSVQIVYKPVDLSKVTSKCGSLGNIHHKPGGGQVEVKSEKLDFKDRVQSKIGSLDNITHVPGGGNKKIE
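Fibril formation assay: tau K18 P301L at 15 uM with trace Alexa 594 label, heparin inducer 20 uM, pH 7 sodium acetate buffer, 37 C for 6 hr; endpoint ThT signal.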
Tau FP inhib: inhibitors of human tau fibril formation | 280,000 tested, 0.39% active | K18 P301L tau heparin fibrillization, Alexa594 FP, 6 h | Potency, µM (series often up to 57.7 µM), hits mostly inhibitors; further: nearly all actives have a fitted effect of over 55% in size
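FP of Alexa 594-tau after heparin (20 uM) induction. Substrate: human K18 P301L, 15 uM unlabeled, 0.24 uM labeled. Buffer 100 mM sodium acetate pH 7. 6 hr, 37 C.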
Gal4-VP16 FLuc: inhibits Gal4-VP16 luciferase reporter, ROR gamma counter-screen. Drosophila S2 Gal4-VP16 UAS-luciferase, luminescence, 20 h. 310,000 tested, 3.5% active. Potency, µM (series often up to 53.6 µM), usual class: inhibitors;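 further: Gal4-VP16 expression switched on by copper sulfate through the metallothionein promoter; nearly all actives have a fitted effect of over 50% in size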
Of the large screens only hits and unclear results are named; the others gave an inactive call; [ ] = dose if it differs, or a comment. The call rests on the fitted dose curve; in most records, active means well fitted curve in the direction sought with a large enough effect; inconclusive means small, poorly fitted or top-dose-only effect, or another doubt; inactive means no such curve, though single readings can be large; an effect the other way counts as inactive or inconclusive.

CC(C)N1CCc2c(sc(NC(=O)c3cc4cc([N+](=O)[O-])ccc4s3)c2C(N)=O)C1	RORg inh inconclusive, Tau fluor counter inconclusive, Tau fibril ThT 3.98µM, Gal4-VP16 FLuc inconclusive
O=C(/C=C/c1ccccc1)c1ccc2c(c1)OCO2	Tau fibril ThT inconclusive
CCOc1ccccc1NC(=S)N1CCN(c2cccc(OC)c2)CC1	RORg inh 13µM, Gal4-VP16 FLuc inconclusive (no result: Tau fluor counter, Tau fibril ThT, Tau FP inhib)
O=C(NCc1ccc(Cl)cc1)C1CCCCN1S(=O)(=O)c1ccccc1 (centres undefined)	none (no result: Tau fluor counter, Tau fibril ThT, Tau FP inhib)
COc1ccc(-c2c(C)c3ccc(O)c(CN4CCCCC4)c3oc2=O)cc1OC	none (no result: RORg inh, Gal4-VP16 FLuc)
O=C(N/N=C/C=C\c1ccc([N+](=O)[O-])cc1)c1cccnc1	RORg inh 5.6µM, Tau fibril ThT inconclusive, Gal4-VP16 FLuc inconclusive
CN1CCN(CC(=O)N2N=C(c3cccs3)CC2c2ccco2)CC1 (centres undefined)	Gal4-VP16 FLuc inconclusive
CN(C)c1ccc(CNc2nc(-c3ccco3)nn2C(=O)c2cccc([N+](=O)[O-])c2)cc1	Tau fluor counter 13µM[quencher], Tau fibril ThT inconclusive (no result: RORg inh, Gal4-VP16 FLuc)
Cc1ccc(C)c(NC(=O)CN(C)C(=O)CSC(C)C(=O)Nc2cc(C)on2)c1 (centres undefined)	none (no result: Tau fluor counter, Tau fibril ThT, Tau FP inhib)
Cc1ccsc1/C=N/NC(=O)c1cccs1	RORg inh 10µM, Tau fibril ThT inconclusive, Gal4-VP16 FLuc 13µM
COC(=O)C(Cc1c[nH]c2ccccc12)NC(C)=O (centres undefined)	RORg inh 14.1µM
CCn1cc(S(=O)(=O)c2cccc(Cl)c2)c(=O)c2cc(F)c(N3CCN(c4ccccc4)CC3)cc21	Tau fibril ThT inconclusive (no result: RORg inh, Gal4-VP16 FLuc)
CCCCOc1ccc(C(=O)CCN2CCCCC2)cc1	RORg inh inconclusive, Tau fibril ThT inconclusive, Gal4-VP16 FLuc 14µM
Cc1cc(S(=O)(=O)ON2C(=O)c3ccccc3C2=O)ccc1F	RORg inh inconclusive, Gal4-VP16 FLuc 12.6µM (no result: Tau fluor counter, Tau fibril ThT, Tau FP inhib)
Cc1ccc(NC(=S)NNC(=O)c2cn(C)nc2C)cc1	RORg inh 11µM
N#Cc1c(NC(=O)c2ccccc2)sc2c1CCC2	none
CN1CCN(c2ncc3nc(-c4cccs4)c(=O)n(CCC#N)c3n2)CC1	RORg inh 0.71µM, Gal4-VP16 FLuc 6.3µM (no result: Tau fluor counter, Tau fibril ThT, Tau FP inhib)
COc1ccc(-c2nnc(SCC(C)C)o2)cc1	Gal4-VP16 FLuc inconclusive
CC(C)CN=Cc1c(O)c([N+](=O)[O-])cc2oc3c(c12)CCCC3	Tau fluor counter inconclusive, Tau fibril ThT 4.47µM, Tau FP inhib inconclusive
C=CCn1c(-c2ccncc2)n[nH]c1=S	RORg inh 10µM
Cc1ccc(NC(=O)c2sc3nc[nH]c(=O)c3c2C)cc1C	Tau fluor counter inconclusive, Tau fibril ThT inconclusive (no result: RORg inh, Gal4-VP16 FLuc)
COc1ccc(Oc2nc(-c3ccccn3)nc3ccccc23)cc1	RORg inh 0.4µM, Tau fibril ThT inconclusive, Gal4-VP16 FLuc 2.5µM
FC(F)(F)c1ccc(Cl)c(-n2c(-c3cc(-c4ccco4)[nH]n3)n[nH]c2=S)c1	RORg inh inconclusive (no result: Tau fibril ThT)
Cc1ccc(Oc2c(C(N)=O)cc([N+](=O)[O-])cc2[N+](=O)[O-])cc1	RORg inh 2.82µM, Tau fluor counter inconclusive, Tau fibril ThT 8.91µM, Tau FP inhib inconclusive, Gal4-VP16 FLuc 2.51µM
O=C(N/N=C/c1cc([N+](=O)[O-])ccc1O)NC12CC3CC(CC(C3)C1)C2	RORg inh 3.5µM, Tau fluor counter inconclusive, Tau fibril ThT inconclusive, Gal4-VP16 FLuc inconclusive
Cn1cc(CCCC(=O)NCc2ccccc2Cl)c2ccccc21	none (no result: RORg inh, Gal4-VP16 FLuc)
CCOc1cc(/C=N\Nc2nc(-c3ccc(C)cc3)c(NC(C)=O)s2)ccc1O	Tau fluor counter inconclusive, Tau fibril ThT 20µM
CCCC[C@@H]1CCCO[C@@](C(=O)NCCN2CCOCC2)(C(F)(F)F)C1	none (no result: Tau fluor counter, Tau fibril ThT, Tau FP inhib)
O=c1c2c(-c3ccccc3)csc2ncn1/N=C/c1ccc(O)c([N+](=O)[O-])c1	Tau fibril ThT inconclusive
